Data from PubChem BioAssay AID1159580 (chemical genetic matrix, 2015).
Where “and” joins values, the source holds several entries; their conditions need not be identical. Identical values can stand only once. Hit rate of the full screen: of about 5,500 compounds, about 2,000 (36%) were called active. Another 18% or so got no clear call; they are omitted. Cut-off read from the data, not from the text of the source: active = normalized growth mostly below about 0.91 (no sharp cut-off); inconclusive = no clear call, values can overlap the other calls; inactive = mostly above about 0.92. Some of the results follow.

Assay: chemical genetic growth profiling, strain panel (AID 1159580);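 note: tested at 20 µM; growth read once vehicle control cultures reached saturation at 30 °C; 1 = growth at the plate median or of vehicle wells; lower values mean less growth of the strain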
Details: S. cerevisiae deletion strains, growth OD

Measured: normalized growth

COc1ccc(C(=O)c2ccccc2)c(O)c1
active: locus YAL026C, strain drs2, stronger effect = lower value 0.74 | locus YAL030W, strain snc1, stronger effect = lower value 0.841 | locus YBL061C, strain skt5, stronger effect = lower value 0.762 | locus YBR009C, strain hhf1, stronger effect = lower value 0.789 | locus YBR023C, strain chs3, stronger effect = lower value 0.807 | locus YBR171W, strain sec66, stronger effect = lower value 0.769 | locus YBR231C, strain swc5, stronger effect = lower value 0.834 | locus YBR279W, strain paf1, stronger effect = lower value 0.854 | locus YCL011C, strain gbp2, stronger effect = lower value 0.78 | locus YCL016C, strain dcc1, stronger effect = lower value 0.792 | locus YCL061C, strain MRC1, stronger effect = lower value 0.791 | locus YCL069W, strain vba3, stronger effect = lower value 0.779 | locus YCR088W, strain abp1, stronger effect = lower value 0.833 | locus YDL005C, strain med2, stronger effect = lower value 0.903 | locus YDL035C, strain GPR1, stronger effect = lower value 0.855 | locus YDL040C, strain nat1, stronger effect = lower value 0.861 | locus YDL074C, strain BRE1, stronger effect = lower value 0.691 | locus YDL192W, strain arf1, stronger effect = lower value 0.808 | locus YDR001C, strain nth1, stronger effect = lower value 0.863 | locus YDR069C, strain doa4, stronger effect = lower value 0.879 | locus YDR101C, strain arx1, stronger effect = lower value 0.868 | locus YDR137W, strain rgp1, stronger effect = lower value 0.451 | locus YDR159W, strain sac3, stronger effect = lower value 0.671 | locus YDR162C, strain NBP2, stronger effect = lower value 0.671 | locus YDR195W, strain ref2 1.16 [resistant] | locus YDR297W, strain sur2, stronger effect = lower value 0.853 | locus YDR318W, strain mcm21, stronger effect = lower value 0.833 | locus YDR334W, strain swr1, stronger effect = lower value 0.859 | locus YDR335W, strain msn5, stronger effect = lower value 0.758 | locus YDR388W, stronger effect = lower value 0.881 | locus YDR392W, strain spt3, stronger effect = lower value 0.43 | locus YDR502C, strain sam2, stronger effect = lower value 0.804 | locus YEL003W, strain gim4, stronger effect = lower value 0.778 | locus YEL037C, strain rad23, stronger effect = lower value 0.841 | locus YEL061C, strain CIN8 (second series), stronger effect = lower value 0.813 | locus YER015W, strain faa2, stronger effect = lower value 0.752 | locus YER016W, strain bim1, stronger effect = lower value 0.862 | locus YER110C, stronger effect = lower value 0.891 | locus YER111C, strain swi4, stronger effect = lower value 0.797 | locus YER155C, strain BEM2 (second series), stronger effect = lower value 0.24 | locus YER155C, strain BEM2, stronger effect = lower value 0.926 | locus YER167W, strain BCK2, stronger effect = lower value 0.837 | locus YFR010W, strain ubp6, stronger effect = lower value 0.888 | locus YGL078C, strain dbp3, stronger effect = lower value 0.911 | locus YGL086W, strain mad1, stronger effect = lower value 0.828 | locus YGL167C, strain pmr1, stronger effect = lower value 0.772 | locus YGL173C, strain kem1, stronger effect = lower value 0.72 | locus YGL227W, strain vid30, stronger effect = lower value 0.84 | locus YGL240W, strain doc1, stronger effect = lower value 0.609 | locus YGL253W, strain hxk2, stronger effect = lower value 0.686 | locus YGR135W, strain pre9, stronger effect = lower value 0.729 | locus YGR229C, strain SMI1, stronger effect = lower value 0.558 | locus YGR252W, strain gcn5, stronger effect = lower value 0.666 | locus YHR013C, strain ard1, stronger effect = lower value 0.757 | locus YHR027C, strain rpn1, stronger effect = lower value 0.87 | locus YHR079C, strain IRE1 (second series), stronger effect = lower value 0.894 | locus YHR079C, strain IRE1, stronger effect = lower value 0.842 | locus YHR094C, strain hxt1, stronger effect = lower value 0.915 | locus YHR142W, strain chs7, stronger effect = lower value 0.541 | locus YHR200W, strain rpn10, stronger effect = lower value 0.861 | locus YIL066C, strain RNR3, stronger effect = lower value 0.827 | locus YIL125W, strain kgd1, stronger effect = lower value 0.898 | locus YIR030C, strain dcg1, stronger effect = lower value 0.906 | locus YJL092W, strain hpr5, stronger effect = lower value 0.827 | locus YJL095W, strain BCK1 (second series), stronger effect = lower value 0.703 | locus YJL095W, strain BCK1, stronger effect = lower value 0.699 and 0.86 | locus YJL115W, strain asf1, stronger effect = lower value 0.869 | locus YJL129C, strain trk1, stronger effect = lower value 0.649 | locus YJL154C, strain vps35, stronger effect = lower value 0.882 | locus YJL164C, strain tpk1, stronger effect = lower value 0.805 | locus YJL166W, strain qcr8, stronger effect = lower value 0.742 | locus YJL168C, strain set2, stronger effect = lower value 0.913
inactive: locus YAL013W, strain DEP1, stronger effect = lower value 0.914 | locus YAL021C, strain ccr4, stronger effect = lower value 0.918 | locus YBR021W, strain FUR4, stronger effect = lower value 0.975 | locus YBR229C, strain ROT2, stronger effect = lower value 0.956 | locus YCL029C, strain bik1, stronger effect = lower value 0.92 | locus YDL101C, strain DUN1, stronger effect = lower value 0.963 | locus YDL134C, strain PPH21, stronger effect = lower value 0.949 | locus YDL185W, strain tfp1, stronger effect = lower value 0.908 | locus YDR150W, strain NUM1, stronger effect = lower value 0.934 | locus YEL061C, strain CIN8, stronger effect = lower value 0.939 | locus YGL248W, strain PDE1, stronger effect = lower value 0.944 | locus YGR078C, strain PAC10, stronger effect = lower value 0.859 | locus YHR129C, strain ARP1, stronger effect = lower value 0.936 | locus YIL073C, strain SPO22, stronger effect = lower value 0.75 | locus YJL134W, strain LCB3, stronger effect = lower value 0.945 | locus YJL187C, strain SWE1 (second series), stronger effect = lower value 0.943 | locus YJR043C, strain POL32, stronger effect = lower value 0.879 | locus YJR066W, strain TOR1, stronger effect = lower value 0.835
0.755 (active) and 0.874 (inactive): locus YHR030C, strain SLT2, stronger effect = lower value
